Laboratory results reported in PubChem BioAssay AID588453 (National Center for Advancing Translational Sciences (NCATS), 2011).
Where “and” joins values, the source holds several entries; their conditions need not be identical. Identical values can stand only once. Hit rate of the full screen: of about 390,000 compounds, about 4,000 (1%) were called active. Inconclusive results (about 4%) are left out. The sample holds actives, similar compounds and a random draw of the others, so the mix is not that of the screen. Calls follow the shape of the dose curve; as a rule, active = well fitted inhibition curve with a large enough effect; inconclusive = small, poorly fitted or top-dose-only effect; inactive = no such curve, though single readings can be large or run the other way.

target: Thioredoxin reductase 1, cytoplasmic (Rattus norvegicus) (UniProt O89049); assay: qHTS Assay for Inhibitors of Mammalian Selenoprotein Thioredoxin Reductase 1 (TrxR1): qHTS; conditions: recombinant rTrxR1, NADPH fluorescence consumption, selenite substrate; series mostly up to 114 µM; activity change, negative = inhibition: at the top concentration; also: nearly all actives have a fitted effect of over 65% in size
Sequence (O89049 whole entry, looked up): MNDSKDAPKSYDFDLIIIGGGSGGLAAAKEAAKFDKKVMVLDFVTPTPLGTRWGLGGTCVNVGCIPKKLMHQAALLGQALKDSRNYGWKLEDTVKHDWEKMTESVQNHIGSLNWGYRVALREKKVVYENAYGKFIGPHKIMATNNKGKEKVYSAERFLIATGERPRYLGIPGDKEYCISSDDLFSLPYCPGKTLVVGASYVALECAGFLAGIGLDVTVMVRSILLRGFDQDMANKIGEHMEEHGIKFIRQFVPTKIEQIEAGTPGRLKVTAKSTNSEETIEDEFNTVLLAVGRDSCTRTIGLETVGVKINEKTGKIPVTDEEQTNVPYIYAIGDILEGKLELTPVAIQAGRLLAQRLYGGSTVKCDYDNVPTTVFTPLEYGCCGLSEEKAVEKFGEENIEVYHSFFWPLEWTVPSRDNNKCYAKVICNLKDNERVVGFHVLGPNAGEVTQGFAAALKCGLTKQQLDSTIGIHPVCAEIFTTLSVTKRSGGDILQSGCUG
Source text: The selenoprotein thioredoxin reductase (TrxR; EC 1.8.1.9) is a FAD containing homodimeric pyridine nucleotide-disulfide oxidoreductase with many cellular roles. Together with NADPH and its prime substrate thioredoxin (Trx), the enzyme forms the core of the Trx system. The mammalian Trx system exerts a wide spectrum of functions including redox regulation, antioxidant defense, regulation of transcription factors as well as support of cell growth and replication. Many of these functions involve the reduction of Trx, which may subsequently reduce a number of different substrates including ribonucleotide reductase, peroxiredoxins or NFkB. Mammalian TrxR itself also has a broad substrate specificity, reducing both protein and non-protein substrates, including low molecular weight compounds such as dehydroascorbate, lipoic acid, ubiquinone, and juglone. In addition, several drugs in clinical use for anticancer treatment are indeed known to target TrxR1.
This BioAssay is a validation of an NADPH fluorescence-based, dual-purpose qHTS rTrxR1 assay designed to find potential inhibitors and substrates of rTrxR1. For this particular BioAssay, actives are potential inhibitors. See related BioAssay for substrate data deposition.
NIH Molecular Libraries Probe Production Network [MLPCN]
NIH Chemical Genomics Center [NCGC]
Assay Provider: Elias Arner, Karolinska Institute
Assay protocol: 2 uL of reagents (buffer in column 4 as negative control and 90 nM rTrxR1 in columns 1-3 and 5-48) were dispensed into Greiner black solid-bottom 1,536-well assay plates, followed by 1 uL of NADPH (400 uM final concentration) to each well. The plates were centrifuged at 1000 rpm for 15 seconds and subsequently incubated for 5 min at room temperature (~22 deg C) to allow for rTrxR1 reduction. Compounds (23 nL) were then transferred via Kalypsys pin tool equipped with 1536-pin array (10 nL slotted pins, V&P Scientific, San Diego, CA). In addition, a duplicate 2-fold serial dilution of the control compounds auranofin, a known gold-based TrxR1 inhibitor, and juglone (5-hydroxy-1,4-naphthoquinone), a natural TrxR1 substrate, were pin-transferred to columns 2 and 3, respectively. After incubation for 15 min at room temperature (~22 deg C), 1 uL of selenite (400 uM final concentration) were dispensed to each well. The plate was immediately transferred to a ViewLux high-throughput CCD imager (PerkinElmer), wherein kinetic measurements of NADPH fluorescence (Ex 340 nm, Em 450 nm) were acquired (8 minute kinetic read, see Table 1). Read 1 was utilized to assess the capacity of a compound to serve as an rTrxR1 substrate, i.e. a decrease in NADPH fluorescence compared to the no-compound background is an indication of a substrate behavior for that particular compound. For inhibitory activity of a compound, delta values, computed as the difference in fluorescence intensity between the first and last reads of an 8-minute time kinetic window, were used. All reagents were diluted in an assay buffer consisting of 50 mM Tris-HCl, pH 7.5, 2 mM EDTA, and 0.01% Tween-20.
Throughout the screen, reagent bottle and all liquid lines were made light-tight to minimize reagent degradation. All screening operations were performed on a fully integrated robotic system (Kalypsys, San Diego, CA) containing one RX-130 and two RX-90 anthropomorphic robotic arms (Staubli, Duncan, SC). Library plates were screened starting from the lowest and proceeding to the highest concentration, and a 'double-pinning' step of the highest concentration was required to access higher concentrations of compounds. Vehicle-only plates, with DMSO being pin-transferred to the columns 5-48, were inserted uniformly at the beginning and the end of each library in order to monitor and record any shifts in the background, which can be affected by reagent dispensers or loss in enzyme activity over time. […]
% is scaled to controls: 0 for no effect and ±100 for the full control effect; potency is read from the fitted curve at half-maximal effect.

Structure (SMILES)	activity change, negative = inhibition	Potency
CCC(C)n1c(O)c(/C=N/Nc2nc3c(c(=O)n(C)c(=O)n3C)n2C)c(=O)[nH]c1=S (stereo not given)	12% [at 11.4 µM] (inactive)	
COc1cc([C@@H]2c3cc4c(cc3[C@H](OC(C)=O)[C@H]3COC(=O)[C@H]23)OCO4)cc(OC)c1OC	-1.87% (inactive)	
O=C(CN1CCCC1=O)NCCc1ccccc1	14.9% (inactive)	
O=C(O)C1CSC(c2cccnc2)N1 (stereo not given)	23.3% [at 57.1 µM] (inactive)	
Cc1ccccc1NC(=O)COC(=O)c1cc(C)n(C2CC2)c1C	-13.9% (inactive)	
COc1ccc(-c2nc(CS(=O)CC(=O)N3CCC4(CC3)OCCO4)c(C)o2)cc1 (stereo not given)		7.08 µM (active)
O=P1(Oc2ccccc2)CC(O)C(O)C(COCc2ccccc2)O1 (stereo not given)	14.5% (inactive)	
CC1CCC(N(C)C2CCN(C)CC2)CC1 (stereo not given)	-4.72% (inactive)	
CC(C)(C)c1ccc(CN2C(=O)CN=C(c3ccccc3)c3ccccc32)cc1	1.72% (inactive)	
O=C(O)C1C2CCC(O2)C1C(=O)O (stereo not given)	-1.83% (inactive)	
CCC(=O)c1ccc(OCC(=O)N2CCN(CC(=O)Nc3ccc(C)cc3)CC2)cc1	8.72% (inactive)	
CO[C@H]1[C@@H](O)[C@@H](C)O[C@H](O[C@H]2[C@H](Oc3cccc4c(O)c5c(=O)oc6ccc(C)c7c(=O)oc(c34)c5c67)O[C@H](C)[C@H](O)[C@@H]2O)[C@@H]1O	3.86% (inactive)	
c1cncc(CNCCc2c[nH]c3ccccc23)c1	13% (inactive)	
CCOc1ccc(CN(CCCl)CCCl)cc1C(=O)OC		15.8 µM (active)
CCCCCCN=C(CC)c1c(O)n(CCCC)c(=O)[nH]c1=O	4.26% [at 57.1 µM] (inactive)	
CC(=O)c1ccc(OC(NC(=O)Cc2ccccc2)C(Cl)(Cl)Cl)cc1 (stereo not given)		10 µM (active)
CCNc1nc2[nH]c(=O)c3c(c2s1)OC(N)=C(C#N)C3c1cccs1 (stereo not given)	-8.85% (inactive)	
COc1cc(Cl)ccc1Nc1ncc(C(=O)N2CCN(c3ccccc3OC)CC2)c2ccccc12	107% (inactive)	
CCC(=NCc1ccco1)c1c(O)n(Cc2ccccc2)c(=O)[nH]c1=O		14.1 µM (active)
Cc1ccc(-n2c(C)cc(/C=C3\C(=O)NC(=O)N(C)C3=O)c2C)cc1C	-0.889% (inactive)	
CC(=O)NBr		inactive
CCN1C(=O)C(=Cc2c(C)n(CC(=O)NCC3CCCO3)c3ccccc23)C(=O)N(CC)C1=S (stereo not given)		11.2 µM (active)
O=c1c2ccccc2nc(/C=C/c2ccc(F)cc2)n1-c1ccccc1O		inactive
CN(C)CC1Oc2ccccc2OC1(O)c1ccccc1 (stereo not given)		0.398 µM (active)
COc1ccc(OC)c(NC(=O)Cn2c(=O)oc3ccccc32)c1	25.1% (inactive)	

Structure (SMILES)	activity change, negative = inhibition	Potency
O=c1[nH]c(O)c(C=Nc2cc(F)cc(F)c2)c(=O)[nH]1		inactive
CC[C@H]1CC2CN3CCc4c([nH]c5ccccc45)C(C(=O)OC)(C2)C13 (stereo not given in full)	12.3% (inactive)	
COc1ccc(NC(=O)N2CCC3(CC2)OCCO3)c(OC)c1	11.5% (inactive)	
C=CCN1C(=O)NC(=O)/C(=C/c2ccc(OCC(=O)Nc3ccc(C)cc3)cc2)C1=O		20 µM (active)
Cc1ccc2c(c1)=C/C(=C\c1c(O)[nH]c(=O)[nH]c1=O)C(=O)N=2		10 µM (active)
Cc1ncsc1CCCl	-10.7% [at 57.1 µM] (inactive)	
O=[N+]([O-])c1ccc(Cl)c(Cl)c1		inactive
CC1=CC(=Cc2sc3ccccc3[n+]2C)C=C(C)O1	-17.2% (inactive)	
COC(=O)C1=C(c2cc3ccccc3s2)C[C@@H]2CC[C@H]1N2C(=O)NCCO	2.91% [at 57.1 µM] (inactive)	
CCN(CC)CCOC(=O)c1cc2cc(COC)ccc2o1	14.1% [at 57.1 µM] (inactive)	
Cc1ccc(Cn2c(C)c3cnn(CC(=O)N4CCC5(CC4)OCCO5)c(=O)c3c2C)cc1	-10.4% (inactive)	
O=C1NC(=O)C(Cc2ccccc2)C(=O)N1	-9.71% [at 2.29 µM] (inactive)	
Cc1ccnc(-n2c(C)cc(/C=C3\C(=O)NC(=S)N(C)C3=O)c2C)c1		35.5 µM (active)
CC(=O)Cc1ccc(OC(C)C)cc1	-10.4% [at 57.1 µM] (inactive)	
CC(=O)c1c(O)c(C)c(O)c(Cc2c(O)c3c(c(C(=O)/C=C/c4ccccc4)c2O)OC(C)(C)C=C3)c1O		28.2 µM (active) and 11.2 µM (active)
COC1=C[C@@H]2[C@@H]3Cc4ccc(OC)c(O)c4[C@]2(CCN3C)CC1=O	-6.63% (inactive)	
O=C(O)/C=C/c1ccc2c(c1)OCO2	3.16% (inactive)	
O=C1CC(=O)N(Cc2ccccc2)C(=O)N1CCCCCCN1C(=O)CC(=O)N(Cc2ccccc2)C1=O		2.82 µM (active)
CCCCN1C2CCC1CC(OC(c1ccc(F)cc1)c1ccc(F)cc1)C2 (stereo not given)	3.2% (inactive)	
COCc1cc(OC(=O)N(C)C)nc(-c2ccc(C)c(Cl)c2)n1	-11.1% (inactive)	
C[N+]1(C)CCOC(O)(c2ccc(-c3ccc(C4(O)C[N+](C)(C)CCO4)cc3)cc2)C1 (stereo not given)		inactive
COc1ccc(-n2c(-c3ccccc3)nc3ccccc3c2=O)cc1	11.3% (inactive)	
Cc1cc(C=C2C(=O)NC(=O)NC2=O)c(C)n1-c1ccncc1	-45.2% (inactive)	
COc1ccc(S(=O)(=O)NCc2ccc(C(=O)N3CCC4(CC3)OCCO4)cc2)cc1	-0.636% (inactive)	
CCOP(=O)(OCC)C(NC(=O)c1ccc(OC)cc1)C(Cl)(Cl)Cl (stereo not given)	16.1% (inactive)	
